# High-throughput results from PubChem.
# Rows were chosen to be rich in hits. Some 2.4% of all compounds tested hit in one or more screens of this group.
# FEN1 inh-1 – blocks human flap endonuclease 1; P39748; Recombinant FEN1 flap cleavage, fluorescence, 15 min; Potency, µM (highest dose often 114 µM), without a hit: at the top dose activity change, negative = inhibition, actives largely listed as inhibitors; actives 0.35% (n = 390,000); AID 588795; note: potency is the fitted concentration of half-maximal effect; % is set by controls: 0 for no effect and ±100 for the full control effect; nearly all actives have a fitted effect of over 65% in size
#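 Steps: FEN1 (10 nM) dispensed; compound added by pin tool; 15 min at room temperature; substrate added to 50 nM final; reads at 0 min and 15 min; data normalized and fitted (four-parameter Hill).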
# WRN helicase inh – inhibitors of human WRN helicase; actives 0.46% (n = 360,000); AID 651768; WRN helicase unwinding, fluorescent forked duplex, kinetic; Potency, µM (doses to about 114 µM), for the others: at the highest dose activity change, negative = inhibition, hits mostly inhibitors; Q14191; note: potency is the fitted concentration of half-maximal effect; % is set by controls: 0 for no effect and ±100 for the full control effect; nearly all actives have a fitted effect of over 55% in size
#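 Screening of the MLSMR collection measured strand separation of a quenched forked DNA duplex (100 nM) by 20 nM WRN with 2 mM ATP, all final. Compounds were preincubated with enzyme 15 min at room temperature.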
# Pol eta inh-1 – DNA polymerase eta (human) inhibition; recombinant Pol eta, fluorescent DNA replication assay; Potency, µM (series often up to 114 µM), without a hit: at the top dose activity change, negative = inhibition, actives largely listed as inhibitors; actives 1.2% (n = 390,000); AID 588591; note: potency is the fitted concentration of half-maximal effect; % is set by controls: 0 for no effect and ±100 for the full control effect
#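 Pol eta at 10 nM preincubated with compounds 15 min at room temperature; reaction started with fluorescent substrate (50 nM final) and read kinetically at 0 and 10 min.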
# Pol beta inh – blocks human DNA polymerase beta activity; actives 1.3% (n = 340,000); Potency, µM (titrated, usually from 114 µM), for the others: at the top dose activity change, negative = inhibition, hits mostly inhibitors; Pol beta primer extension/strand displacement, fluorescence kinetic; P06746; note: potency is the fitted concentration of half-maximal effect; % is set by controls: 0 for no effect and ±100 for the full control effect
#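 Curves were derived by four-parameter Hill fits of normalized qHTS data. The kinetic fluorescent primer-extension read was taken at 0 and 10 min after 50 nM substrate, following a 15 min room-temperature preincubation of 10 nM enzyme with compounds.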
# Pol kappa inh-1 – DNA polymerase kappa (human) inhibition; AID 588579; actives 0.53% (n = 400,000); Q9UBT6; Potency, µM (series often up to 107 µM), for inactives: at the highest dose activity, negative = inhibition, usual class: inhibitors; purified Pol kappa, fluorescent DNA synthesis assay, 10 min; note: potency is the fitted concentration of half-maximal effect; % is set by controls: 0 for no effect and ±100 for the full control effect
#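 10 nM Pol kappa was preincubated with compounds for 15 min at room temperature. Reaction started with 50 nM (final) substrate. Fluorescence read kinetically at 0 and 10 min.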
# Pol iota inh – DNA polymerase iota (human) inhibition; Q9UNA4; Pol iota fluorescent replication assay, 10 min; Potency, µM (top dose mostly 115 µM), for inactives: at the top dose activity, negative = inhibition, actives largely listed as inhibitors; actives 1% (n = 390,000); note: potency is the fitted concentration of half-maximal effect
#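 Pol iota at 10 nM preincubated 15 min with compounds at room temperature; reaction started with fluorescent substrate, 50 nM final. Fluorescence read kinetically at 0 and 10 min; buffer-only wells as negative control.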
# Pol iota confirm – Human Pol iota inhibitor confirmatory assay | shares compounds with Pol kappa inh-1 | Pol iota primer extension, TAMRA/BHQ fluorescence | Potency, µM, most hits filed as inhibitors | actives 77% (n = 1,500) | AID 720496; note: potency is the fitted concentration of half-maximal effect
# GALK confirm – confirmation of human galactokinase (GALK) inhibitors; Potency, µM (titrated, usually from 115 µM), for the others: at the top dose activity, negative = inhibition, usual class: inhibitors; AID 2015; purified GALK, Kinase-Glo ATP depletion luminescence; shares compounds with Pol eta inh-1; actives 70% (n = 150)
# Redox cycling – generates H2O2 by redox cycling, flagging GALK artifacts | actives 40% (n = 150) | shares compounds with Pol eta inh-1 | AID 2035 | Potency, µM (series often up to 115 µM), without a hit: top-dose activity change, negative = H2O2 signal, actives largely listed as inhibitors | Phenol red-HRP H2O2 redox cycling, absorbance 600 nm
# HEK293 viability – HEK-293 cytotoxicity, GALK inhibitor secondary; shares compounds with Pol eta inh-1; HEK-293 viability, ATP luminescence (CellTiter-Glo), 24/48 h; Potency, µM (titrated, usually from 46.1 µM), for the others: top-dose activity change, negative = cytotoxicity, actives largely listed as inhibitors; actives 10% (n = 170); note: potency is the fitted concentration of half-maximal effect; % is set by controls: 0 for no effect and ±100 for the full control effect
# Pol kappa inh-2 – confirmation of human DNA polymerase kappa inhibitors; shares compounds with Pol eta inh-1; purified Pol-kappa, fluorescent strand-displacement substrate; Potency, µM, hits mostly inhibitors; actives 76% (n = 920); note: potency is the fitted concentration of half-maximal effect
# Pol eta inh-2 – confirmation of human DNA polymerase eta inhibitors; Pol eta primer extension, TAMRA/BHQ fluorescence, 10 min; shares compounds with Pol eta inh-1; Potency, µM, most hits filed as inhibitors; actives 64% (n = 2,600); note: potency is the fitted concentration of half-maximal effect
# FEN1 inh-2 – confirmation of human FEN1 inhibitors; shares compounds with FEN1 inh-1; FEN1 flap cleavage, TAMRA/BHQ2 fluorogenic DNA substrate; Potency, µM, usual class: inhibitors; actives 79% (n = 880); AID 720498; note: potency is the fitted concentration of half-maximal effect; nearly all actives have a fitted effect of over 60% in size
# Numbers without * were called inactive; ? = inconclusive; . = no result given; [ ] = another dose, or the depositor's remark. Calls come from the whole dose curve; as a rule, active = well fitted curve in the direction sought with a large enough effect; inconclusive = small, poorly fitted or top-dose-only effect, or another doubt; inactive = no such curve, though single readings can be large; an effect the other way counts as inactive or inconclusive.
SMILES,FEN1 inh-1,WRN helicase inh,Pol eta inh-1,Pol beta inh,Pol kappa inh-1,Pol iota inh,Pol iota confirm,Pol eta inh-2,FEN1 inh-2,others
CC(C)=CCC1=C(OCC(=O)O)C(=O)c2ccccc2C1=O,?,-20%[11.6 µM],22µM*,?,-2%,?,38*,27*,38*,GALK confirm=38µM*;Redox cycling=12µM*;HEK293 viability=-28%
C=C1c2cccc(O)c2C(O)=C2C(=O)[C@]3(O)C(O)=C(C(N)=O)C(=O)[C@@H](N(C)C)[C@@H]3[C@@H](O)[C@H]12,?,?,32µM*,11µM*,6.3µM*,2.8µM*,7.5*,13*,34*,Pol kappa inh-2=3.8*
O=C1C=CC(=O)c2c(O)c(N3CCN(CCO)CC3)c(Cl)c(O)c21,?,32µM*,1.8µM*,.,22µM*,5.6µM*,3.4*,17*,76*,Pol kappa inh-2=17*
Cc1ccc2nc(/C(C#N)=C\c3ccc(N4CCCCC4)c([N+](=O)[O-])c3)[nH]c2c1,3%,-13%,-14%,25µM*,-11%,?,38*,60*,.,Pol kappa inh-2=47*
S=c1nc[nH]c2n[nH]nc12,-5%,.,.,.,1%,-5%,.,.,.,
Fc1ccc(Nc2ncncc2-c2ccoc2)cc1,.,.,.,.,-9%[60.1 µM],.,.,.,.,
CN1\C(=C/C=C/C=C/C=[N+](C)C)C(C)(C)c2ccccc21,89µM*,4.2µM*,40µM*,16µM*,50µM*,18µM*,38*,34*,85*,Pol kappa inh-2=38*
O=C(O)[C@H](Cc1c[nH]c2ccccc12)N1C(=O)C2=CCCC=C2C1=O,.,.,.,.,13%[60.1 µM],.,.,.,.,
COc1cccc2c1cc1c(=O)n(CC(=O)NCc3ccco3)nc(C)n12,19%,.,-9%,-5%,1%,16%,.,.,.,
N#Cc1c(-c2ccco2)cc(-c2ccccc2)[nH]c1=O,-31%,-26%[11.6 µM],-17%,?,?,10µM*,42*,27*,76*,Pol kappa inh-2=12*
O=C(NCCc1ccc(Cl)cc1Cl)c1ccc2nc[nH]c2c1,15%,7%,-16%,34%,-2%,3%,.,.,.,
O=C(Nc1ncnc2c1ncn2[C@@H]1O[C@@H]2COP(=O)(O)O[C@H]2[C@H]1O)c1ccccc1,.,.,.,.,1%[60.1 µM],.,.,.,.,
CS(=O)(=O)Nc1c(O)ccc2c1CCCC2C1=NCCN1 (stereo unspecified),.,.,.,.,-2%[19.4 µM],.,.,.,.,
